Experimental data published in PubChem BioAssay AID720534 (National Center for Advancing Translational Sciences (NCATS), 2013).
The whole screen tested about 1,600 compounds, of which about 990 (62%) were called active. Not shown: some 30% with an inconclusive outcome. Calls come from the whole dose curve; as a rule, active = well fitted inhibition curve with a large enough effect; inconclusive = small, poorly fitted or top-dose-only effect; inactive = no such curve, though single readings can be large or run the other way. The set was probably picked from earlier hits. Shown is part of a subset that was picked to be rich in actives.

Assay: qHTS for Inhibitors of TGF-b: Confirmation of Cherry Picks; note: nearly all actives have a fitted effect of over 65% in size
Conditions: HepG2 CAGA-GFP TGF-b reporter, GFP fluorescence, 18 h; cells stimulated with TGF-beta, 500 pg/mL
Excerpt: TGF-b is a main component in the TGF-b signaling pathway which plays diverse roles in cellular and development pathways. TGF-b is mediated through transcription factors called "Smads". Although the Smad-dependent pathway is the primary canonical TGF-b signaling mode, TGF-b1 can also activate alternative signaling pathways, including those involving MAPK (ERK, JNK and p38). This interaction may mediate or enhance Smad-dependent responses, or can exert Smad-independent effects. The complexity of this signaling cascade allows the TGF-b superfamily to perform unique, overlapping or redundant functions. We believe that targeting the TGF-beta pathway at the Smad-transcription factor level may eliminate the consequences of disrupting the entire pathway and offer specificity without affecting other signaling pathways. Smad3 is the primary transducer of TGF-b's signals and Smad3 regulates many functions attributed to TGF-b signaling. We hypothesize that Smad3 inhibitors will selectively eliminate Smad3-specific TGF-beta signals without undesired off-target effects. We aim to identify Smad3-small molecule antagonists using a quantitative high throughput screening (qHTS) approach. In this assay, hits identified from the primary screen were re-tested. MH087449NIH Chemical Genomics Center [NCGC] NIH Molecular Libraries Probe Centers Network [MLPCN] MLPCN Grant: MH087449 Assay Submitter (PI): Sushil Rane, National Institute of Diabetes and Kidney Diseases
Suspensions of trypsinized HEPG2 CAGA-GFP cells were dispensed into white, tissue culture-treated, solid 1536-well plates at 5uL/well (1000 cells/well final concentration) in DMEM medium supplemented with 1% FBS. Plates were incubated at 37 degrees C for 2 hours, after which 23 nL of compounds or DMSO were delivered to each well using a pin tool. One uL of recombinant TGF-beta in DMEM (1% FBS) was then dispensed (500 pg/mL final concentration), and plates were incubated at 37 degrees C for 18 hours. The plates were measured on an Acumen eX3 Explorer plate reader for GFP fluorescence (ex488/em500-530). GFP values were calculated by determining the mean GFP fluorescence of individual cells, and compiling these values for each well to determine a total well GFP signal. The %Activity was determined from the corrected fluorescence values. A titration of the known TGF-B inhibitor SB431542 was included to monitor plate performance, while unstimulated HEPG2 (-TGF-B) control wells were used to normalize %Activity of identified inhibitors; unstimulated wells corresponded to 100%Activity (full inhibition), while stimulated cell controls (+DMSO) were used to normalize 0%Activity (no inhibition). Concentration-response curves were fitted to the signals arising from the resulting fluorescence. The concentration-effect curves were then classified based on curve quality (r2), response magnitude and degree of measured activity, and compounds were subsequently categorized based on their curve class.
Potency is the fitted concentration of half-maximal effect.

Row | Structure (SMILES) | Potency
1 | CC[C@H]1CN2CCc3cc(OC)c(OC)cc3[C@@H]2C[C@@H]1C[C@H]1NCCc2cc(OC)c(OC)cc21 | 0.0231 µM (active)
2 | CCC(C)(O)C(=O)OC1C(=O)OC2CC3C(C)=CC(=O)C(O)C3(C)C3C4(O)OCC23C1C(C)C4O (stereo not given) | 0.291 µM (active)
3 | CN(C(=O)c1cccc(NC(=O)Cc2cccc([N+](=O)[O-])c2)c1)C1CCCCC1 | 13 µM (active)
4 | O=Cc1cn(Cc2ccc(F)cc2Cl)c2ccccc12 | 9.2 µM (active)
5 | COC(=O)C1=C(c2cc3ccccc3o2)C[C@@H]2CC[C@H]1N2C(=O)NC1CCCCC1 | 20.6 µM (active)
